# Source: publication PMC7862700, “An all-to-all approach to the identification of sequence-specific readers for epigenetic DNA modifications on cytosine”
# Tests used:
# Test in all cases: DAPPL (digital affinity profiling via proximity ligation, sequencing); 10 mM Tris-HCl pH 7.5, 50 mM NaCl, 1 mM DTT, 4% glycerol, room temperature, 30 min; GST-TFs on glutathione beads, 16-mer random dsDNA library, 0.1% formaldehyde crosslink after washing; high values mean tight binding
# Conditions in all cases: protein: recombinant; tags: N-terminal GST; dsDNA, one strand shown
# FLI1 = biological target: T1, FLI1 (Homo sapiens, UniProt Q01543 1-452)
# T1 sequence: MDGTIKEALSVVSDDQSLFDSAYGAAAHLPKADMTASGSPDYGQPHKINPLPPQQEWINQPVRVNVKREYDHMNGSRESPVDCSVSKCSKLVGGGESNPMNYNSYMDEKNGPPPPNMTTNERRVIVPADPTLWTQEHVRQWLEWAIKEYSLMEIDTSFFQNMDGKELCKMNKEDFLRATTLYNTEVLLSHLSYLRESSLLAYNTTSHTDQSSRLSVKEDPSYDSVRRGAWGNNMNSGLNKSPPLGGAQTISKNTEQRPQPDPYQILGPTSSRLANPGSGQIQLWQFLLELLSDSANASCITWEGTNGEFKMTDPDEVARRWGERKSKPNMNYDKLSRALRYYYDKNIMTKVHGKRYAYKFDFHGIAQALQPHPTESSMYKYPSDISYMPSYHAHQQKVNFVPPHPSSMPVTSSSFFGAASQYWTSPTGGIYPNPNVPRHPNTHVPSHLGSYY
# In short: (§1)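 Each value of binding signal is a hexamer's read frequency for a factor divided by the same hexamer's frequency in the tag-only sample. Barcoded, bead-captured GST fusions of human transcription factors made in yeast were pooled with that sample and incubated with 200 nmole of a random double-stranded 16-mer DNA library in Tris/NaCl/DTT/glycerol buffer at room temperature for 30 min. Washing, 0.1% formaldehyde crosslinking, proximity ligation, PCR and Illumina NextSeq500 sequencing followed.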
# ELK1 = biological target: T2, ELK1 (Homo sapiens, UniProt P19419 1-428)
# T2 sequence: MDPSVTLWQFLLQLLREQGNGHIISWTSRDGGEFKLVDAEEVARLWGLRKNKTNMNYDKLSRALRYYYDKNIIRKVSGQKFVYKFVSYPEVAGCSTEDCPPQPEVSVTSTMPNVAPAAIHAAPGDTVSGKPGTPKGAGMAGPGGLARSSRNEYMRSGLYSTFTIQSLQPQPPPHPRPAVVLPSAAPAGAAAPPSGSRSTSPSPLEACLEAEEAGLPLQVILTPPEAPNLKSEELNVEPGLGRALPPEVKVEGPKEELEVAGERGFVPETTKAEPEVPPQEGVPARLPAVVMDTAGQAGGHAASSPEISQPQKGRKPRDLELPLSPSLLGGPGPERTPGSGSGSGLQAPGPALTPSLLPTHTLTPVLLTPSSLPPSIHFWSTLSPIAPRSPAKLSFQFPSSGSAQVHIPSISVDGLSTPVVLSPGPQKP
# In short: as §1
# GABPA = biological target: T3, GABPA (Homo sapiens, UniProt Q06546 1-454)
# T3 sequence: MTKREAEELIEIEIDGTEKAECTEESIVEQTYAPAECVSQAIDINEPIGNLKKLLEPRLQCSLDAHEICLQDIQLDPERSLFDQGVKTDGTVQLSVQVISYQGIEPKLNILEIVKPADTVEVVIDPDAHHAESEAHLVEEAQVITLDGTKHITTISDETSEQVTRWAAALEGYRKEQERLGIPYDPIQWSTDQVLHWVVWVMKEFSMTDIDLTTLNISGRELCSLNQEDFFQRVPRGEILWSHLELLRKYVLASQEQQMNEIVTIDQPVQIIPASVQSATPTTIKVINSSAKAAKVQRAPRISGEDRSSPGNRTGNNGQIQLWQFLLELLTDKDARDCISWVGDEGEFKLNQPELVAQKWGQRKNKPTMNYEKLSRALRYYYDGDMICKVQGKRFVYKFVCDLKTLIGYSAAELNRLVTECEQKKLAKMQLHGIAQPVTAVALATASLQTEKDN
# In short: as §1
# ERG = biological target: T4, ERG (Homo sapiens, UniProt P11308 1-479)
# T4 sequence: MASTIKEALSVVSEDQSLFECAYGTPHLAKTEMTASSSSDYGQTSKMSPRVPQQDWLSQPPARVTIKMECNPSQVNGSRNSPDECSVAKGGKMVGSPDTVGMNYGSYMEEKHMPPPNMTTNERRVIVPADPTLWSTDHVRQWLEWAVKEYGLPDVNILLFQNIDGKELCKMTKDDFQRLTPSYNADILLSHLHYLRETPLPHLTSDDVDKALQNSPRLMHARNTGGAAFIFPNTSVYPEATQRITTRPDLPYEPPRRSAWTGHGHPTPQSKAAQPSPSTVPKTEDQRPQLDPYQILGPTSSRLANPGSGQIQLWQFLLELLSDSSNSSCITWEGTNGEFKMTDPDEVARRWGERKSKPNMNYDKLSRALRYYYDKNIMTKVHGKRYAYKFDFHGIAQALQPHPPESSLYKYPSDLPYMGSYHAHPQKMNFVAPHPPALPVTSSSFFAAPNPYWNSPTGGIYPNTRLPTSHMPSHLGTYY
# In short: as §1
# ELF1 = ELF1 (Homo sapiens, UniProt P32519 1-619)
# Sequence of ELF1 (P32519 whole entry): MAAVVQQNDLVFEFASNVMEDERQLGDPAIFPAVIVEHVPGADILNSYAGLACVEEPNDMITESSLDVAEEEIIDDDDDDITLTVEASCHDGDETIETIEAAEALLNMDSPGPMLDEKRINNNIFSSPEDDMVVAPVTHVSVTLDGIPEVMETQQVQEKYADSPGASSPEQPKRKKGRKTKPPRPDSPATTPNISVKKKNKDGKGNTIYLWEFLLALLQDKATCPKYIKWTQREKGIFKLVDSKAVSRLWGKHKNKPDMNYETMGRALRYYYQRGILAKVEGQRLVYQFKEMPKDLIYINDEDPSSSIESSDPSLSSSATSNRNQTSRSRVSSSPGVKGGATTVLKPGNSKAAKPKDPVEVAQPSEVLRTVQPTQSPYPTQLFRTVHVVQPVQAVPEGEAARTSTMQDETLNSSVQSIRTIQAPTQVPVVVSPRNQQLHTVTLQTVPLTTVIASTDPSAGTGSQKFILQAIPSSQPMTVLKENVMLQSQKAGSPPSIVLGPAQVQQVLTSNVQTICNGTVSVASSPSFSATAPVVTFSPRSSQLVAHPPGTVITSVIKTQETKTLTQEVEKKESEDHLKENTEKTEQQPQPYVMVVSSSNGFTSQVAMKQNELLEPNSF
# In short: as §1
# EHF = biological target: T5, EHF (Homo sapiens, UniProt Q9NZC4 1-300)
# T5 sequence: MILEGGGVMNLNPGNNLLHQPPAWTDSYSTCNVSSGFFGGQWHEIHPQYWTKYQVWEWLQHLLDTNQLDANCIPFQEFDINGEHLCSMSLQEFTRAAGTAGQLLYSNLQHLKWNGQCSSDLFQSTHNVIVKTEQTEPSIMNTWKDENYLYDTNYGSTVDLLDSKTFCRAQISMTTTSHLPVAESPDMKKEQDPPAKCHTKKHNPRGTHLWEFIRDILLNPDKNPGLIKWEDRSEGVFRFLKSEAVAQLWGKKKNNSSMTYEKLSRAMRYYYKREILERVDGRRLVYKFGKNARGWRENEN
# In short: as §1
# SPI1 = SPI1 (Homo sapiens, UniProt P17947 1-270)
# In short: as §1
# SPIB = SPIB (Homo sapiens, UniProt Q01892 1-262)
# Sequence of SPIB (Q01892 whole entry): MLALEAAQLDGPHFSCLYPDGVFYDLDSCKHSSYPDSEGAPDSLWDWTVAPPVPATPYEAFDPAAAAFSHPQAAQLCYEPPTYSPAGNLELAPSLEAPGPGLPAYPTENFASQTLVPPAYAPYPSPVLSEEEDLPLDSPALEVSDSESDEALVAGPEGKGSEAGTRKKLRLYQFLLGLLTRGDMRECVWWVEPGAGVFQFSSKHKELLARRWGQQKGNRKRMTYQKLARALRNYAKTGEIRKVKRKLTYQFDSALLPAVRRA
# In short: as §1
# ELK3 = biological target: T6, ELK3 (Homo sapiens, UniProt P41970 1-407)
# T6 sequence: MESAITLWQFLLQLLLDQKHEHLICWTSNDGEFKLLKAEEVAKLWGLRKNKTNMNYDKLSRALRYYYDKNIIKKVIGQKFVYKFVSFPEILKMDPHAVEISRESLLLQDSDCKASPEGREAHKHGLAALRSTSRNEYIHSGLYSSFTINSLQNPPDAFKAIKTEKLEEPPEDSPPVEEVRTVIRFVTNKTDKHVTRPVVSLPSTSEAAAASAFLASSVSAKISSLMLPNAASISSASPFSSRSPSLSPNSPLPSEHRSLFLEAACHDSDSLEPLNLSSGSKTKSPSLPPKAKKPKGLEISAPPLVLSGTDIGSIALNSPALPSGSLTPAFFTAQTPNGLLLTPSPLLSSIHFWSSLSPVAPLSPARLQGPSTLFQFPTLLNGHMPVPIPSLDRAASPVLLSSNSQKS
# In short: as §1
# FEV = biological target: T7, FEV (Homo sapiens, UniProt Q99581 1-238)
# T7 sequence: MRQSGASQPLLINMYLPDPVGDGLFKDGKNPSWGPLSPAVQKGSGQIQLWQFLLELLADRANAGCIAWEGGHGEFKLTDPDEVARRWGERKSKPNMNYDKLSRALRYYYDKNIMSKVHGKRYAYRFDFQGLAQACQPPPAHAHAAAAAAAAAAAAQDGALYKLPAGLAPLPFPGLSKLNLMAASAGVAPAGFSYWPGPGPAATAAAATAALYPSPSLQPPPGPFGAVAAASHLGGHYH
# In short: as §1
# ETV5 = ETV5 (Homo sapiens, UniProt P41161 1-510)
# Sequence of ETV5 (P41161 whole entry): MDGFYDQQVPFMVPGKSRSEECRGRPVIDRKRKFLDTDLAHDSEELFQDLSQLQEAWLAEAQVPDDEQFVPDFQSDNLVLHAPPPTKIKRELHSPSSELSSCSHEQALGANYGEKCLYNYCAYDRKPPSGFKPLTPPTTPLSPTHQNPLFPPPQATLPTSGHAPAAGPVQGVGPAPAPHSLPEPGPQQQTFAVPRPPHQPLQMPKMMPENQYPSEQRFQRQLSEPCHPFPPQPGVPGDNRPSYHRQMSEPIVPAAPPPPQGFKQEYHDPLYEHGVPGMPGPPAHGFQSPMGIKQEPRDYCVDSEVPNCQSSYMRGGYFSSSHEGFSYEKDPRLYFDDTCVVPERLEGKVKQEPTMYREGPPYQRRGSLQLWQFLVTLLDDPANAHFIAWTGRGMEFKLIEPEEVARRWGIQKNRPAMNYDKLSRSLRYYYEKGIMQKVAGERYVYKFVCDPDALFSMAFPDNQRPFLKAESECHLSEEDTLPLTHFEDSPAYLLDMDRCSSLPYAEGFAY
# In short: as §1
# SPIC = biological target: T8, SPIC (Homo sapiens, UniProt Q8N5J4 1-248)
# T8 sequence: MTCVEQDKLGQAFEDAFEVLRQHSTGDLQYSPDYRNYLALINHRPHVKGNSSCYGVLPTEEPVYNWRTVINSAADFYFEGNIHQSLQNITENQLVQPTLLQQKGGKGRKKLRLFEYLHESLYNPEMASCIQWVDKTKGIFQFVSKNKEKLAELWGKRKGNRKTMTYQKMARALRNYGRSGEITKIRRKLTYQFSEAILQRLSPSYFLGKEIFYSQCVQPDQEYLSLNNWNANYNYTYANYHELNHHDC
# In short: as §1
# ELF4 = ELF4 (Homo sapiens, UniProt Q99607 1-663)
# Sequence of ELF4 (Q99607 whole entry): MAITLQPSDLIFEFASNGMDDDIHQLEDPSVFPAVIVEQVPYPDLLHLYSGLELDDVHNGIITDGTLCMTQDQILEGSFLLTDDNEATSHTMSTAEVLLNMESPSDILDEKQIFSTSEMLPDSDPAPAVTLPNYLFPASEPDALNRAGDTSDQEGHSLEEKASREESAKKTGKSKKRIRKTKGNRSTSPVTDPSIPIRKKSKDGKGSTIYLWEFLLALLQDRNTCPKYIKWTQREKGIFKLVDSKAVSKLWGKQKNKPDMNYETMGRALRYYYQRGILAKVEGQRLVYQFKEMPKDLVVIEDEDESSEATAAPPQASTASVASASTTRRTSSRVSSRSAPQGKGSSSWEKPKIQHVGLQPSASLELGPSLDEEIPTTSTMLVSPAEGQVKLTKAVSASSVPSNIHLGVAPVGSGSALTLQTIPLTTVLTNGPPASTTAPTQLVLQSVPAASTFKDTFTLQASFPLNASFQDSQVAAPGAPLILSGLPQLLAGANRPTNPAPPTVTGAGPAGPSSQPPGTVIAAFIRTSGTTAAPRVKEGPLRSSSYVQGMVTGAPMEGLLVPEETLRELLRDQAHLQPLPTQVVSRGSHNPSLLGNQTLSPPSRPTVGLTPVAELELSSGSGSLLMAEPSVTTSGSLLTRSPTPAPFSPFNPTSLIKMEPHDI
# In short: as §1
# ELK4 = biological target: T9, ELK4 (Homo sapiens, UniProt P28324-2 1-405)
# T9 sequence: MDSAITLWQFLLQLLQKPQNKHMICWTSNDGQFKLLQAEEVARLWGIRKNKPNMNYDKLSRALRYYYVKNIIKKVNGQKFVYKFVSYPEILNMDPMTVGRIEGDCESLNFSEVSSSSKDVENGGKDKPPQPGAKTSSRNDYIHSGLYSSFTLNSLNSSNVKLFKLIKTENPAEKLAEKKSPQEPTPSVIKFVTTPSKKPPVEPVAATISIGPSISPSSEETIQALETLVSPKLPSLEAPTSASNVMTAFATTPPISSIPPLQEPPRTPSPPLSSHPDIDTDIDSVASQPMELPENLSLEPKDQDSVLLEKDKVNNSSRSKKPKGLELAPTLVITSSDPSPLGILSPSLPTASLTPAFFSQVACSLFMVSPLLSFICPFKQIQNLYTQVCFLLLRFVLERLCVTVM
# In short: as §1
# ETV2 = biological target: T10, ETV2 (Homo sapiens, UniProt O00321 1-342)
# T10 sequence: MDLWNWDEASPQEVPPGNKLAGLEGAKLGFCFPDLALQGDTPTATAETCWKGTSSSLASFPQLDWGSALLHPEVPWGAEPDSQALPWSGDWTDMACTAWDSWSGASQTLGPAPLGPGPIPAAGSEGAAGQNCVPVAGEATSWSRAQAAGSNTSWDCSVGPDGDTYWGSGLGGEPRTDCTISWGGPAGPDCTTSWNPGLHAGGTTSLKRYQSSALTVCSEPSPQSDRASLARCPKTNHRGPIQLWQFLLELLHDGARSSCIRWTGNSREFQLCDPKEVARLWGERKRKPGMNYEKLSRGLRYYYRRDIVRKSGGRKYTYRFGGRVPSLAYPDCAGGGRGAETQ
# In short: as §1
# ETV1 = ETV1 (Homo sapiens, UniProt P50549 1-477)
# Sequence of ETV1 (P50549 whole entry): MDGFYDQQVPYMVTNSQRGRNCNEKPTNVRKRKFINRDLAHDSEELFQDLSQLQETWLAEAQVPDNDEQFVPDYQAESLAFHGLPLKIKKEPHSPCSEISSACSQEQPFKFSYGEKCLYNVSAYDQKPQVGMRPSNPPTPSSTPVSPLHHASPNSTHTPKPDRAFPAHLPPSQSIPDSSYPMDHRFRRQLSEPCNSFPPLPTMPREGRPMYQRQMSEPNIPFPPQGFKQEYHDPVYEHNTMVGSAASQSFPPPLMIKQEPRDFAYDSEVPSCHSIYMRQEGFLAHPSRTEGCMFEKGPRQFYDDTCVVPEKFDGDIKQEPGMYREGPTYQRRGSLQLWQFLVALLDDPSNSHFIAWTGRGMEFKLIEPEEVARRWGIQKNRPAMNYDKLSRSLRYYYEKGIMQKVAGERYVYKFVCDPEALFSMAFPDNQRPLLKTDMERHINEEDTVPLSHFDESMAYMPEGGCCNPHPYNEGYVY
# In short: as §1
sequence,measurement,setting,value
CCCATG,binding signal,FLI1,"1.06 fold enrichment (6-mer frequency, TF over GST control)"
same,binding signal,ELK1,"1 fold enrichment (6-mer frequency, TF over GST control)"
same,binding signal,GABPA,"1.22 fold enrichment (6-mer frequency, TF over GST control)"
same,binding signal,ERG,"1.19 fold enrichment (6-mer frequency, TF over GST control)"
same,binding signal,ELF1,"1.15 fold enrichment (6-mer frequency, TF over GST control)"
same,binding signal,EHF,"1.11 fold enrichment (6-mer frequency, TF over GST control)"
same,binding signal,SPI1,"1.14 fold enrichment (6-mer frequency, TF over GST control)"
same,binding signal,SPIB,"1.15 fold enrichment (6-mer frequency, TF over GST control)"
same,binding signal,ELK3,"1.13 fold enrichment (6-mer frequency, TF over GST control)"
same,binding signal,FEV,"1.06 fold enrichment (6-mer frequency, TF over GST control)"
same,binding signal,ETV5,"1.09 fold enrichment (6-mer frequency, TF over GST control)"
same,binding signal,SPIC,"1.02 fold enrichment (6-mer frequency, TF over GST control)"
same,binding signal,ELF4,"1.12 fold enrichment (6-mer frequency, TF over GST control)"
same,binding signal,ELK4,"1.18 fold enrichment (6-mer frequency, TF over GST control)"
same,binding signal,ETV2,"1.02 fold enrichment (6-mer frequency, TF over GST control)"
same,binding signal,ETV1,"1.01 fold enrichment (6-mer frequency, TF over GST control)"
